FBPA coupling cs = counter-screen for Giardia aldolase inhibitors: coupling enzyme system; coupling enzyme system counterscreen, AmpLite Red fluorescence; activity change, negative = inhibition, % at 58.2 µM, hits read low; 290,000 tested, 0.67% active; AID 2472; in the data active = activity change below about -30%
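Coupling enzymes only (glyceraldehyde-3-phosphate) + compound, at 57.5 uM final, 10 min RT; add substrate/coupling/AmpLite Red mix, 20 min RT; fluorescence ex 525/em 598 nm. Actives flag coupling-system interference.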
Tau ThT inhib = inhibitors of human tau fibril formation, thioflavin T binding. recombinant tau K18 P301L, heparin-induced fibrillization, ThT fluorescence. Potency, µM (doses to about 57.4 µM), without a hit: top-dose activity, negative = inhibition, most hits filed as inhibitors. AID 1460. 270,000 tested, 2.1% active. P10636; also: potency is read from the fitted curve at half-maximal effect; nearly all actives have a fitted effect of over 55% in size
Target sequence (P10636 561-689 P618L limits assumed): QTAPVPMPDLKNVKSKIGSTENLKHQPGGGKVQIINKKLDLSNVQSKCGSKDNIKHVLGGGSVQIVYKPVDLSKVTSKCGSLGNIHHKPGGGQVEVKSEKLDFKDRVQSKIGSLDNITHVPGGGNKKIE
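Using a mix of unlabeled (15 uM) and Alexa 594-labeled (0.24 uM) tau K18 P301L, heparin-triggered fibrillization over 6 hr at 37 C was scored by ThT fluorescence.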
USP1-UAF1 inh = USP1/UAF1 (human) deubiquitinase inhibition. O94782. recombinant USP1/UAF1, Ub-Rhodamine cleavage fluorescence. Potency, µM (series often up to 57.1 µM), inactives show at the top dose activity change, negative = inhibition, usual class: inhibitors. 390,000 tested, 0.23% active; also: potency is read from the fitted curve at half-maximal effect; nearly all actives have a fitted effect of over 60% in size
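USP1/UAF1 complex (1 nM) preincubated 15 min at room temperature with compound, then Ub-Rho substrate (150 nM final) added. Kinetic fluorescence at 480/540 nm over 6 reads at 60 s intervals; 50 mM HEPES pH 7.8, 0.5 mM EDTA, 0.1 mg/ml BSA, 1 mM TCEP, 0.01% Tween-20.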
Tau fluor counter = counter-screen for tau fibril formation inhibitors. Potency, µM (top dose mostly 57.7 µM), for inactives: top-dose activity change, negative = decrease. 280,000 tested, 0.93% active. tau K18 P301L (four-repeat tau fragment) Alexa594 fluorescence, heparin fibrillization. AID 1463; also: potency is read from the fitted curve at half-maximal effect; nearly all actives have a fitted effect of over 55% in size
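Human K18 P301L tau (15 uM unlabeled plus 0.24 uM Alexa 594-labeled, final) in 100 mM sodium acetate pH 7 was mixed with compound and 20 uM heparin and incubated 6 hr at 37 C.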
Tau FP inhib = inhibitors of human tau fibril formation. K18 P301L tau heparin fibrillization, Alexa594 FP, 6 h. Potency, µM (titrated, usually from 57.7 µM), for the others: at the highest dose activity, negative = inhibition, hits mostly inhibitors. 280,000 tested, 0.39% active. AID 1468; also: potency is read from the fitted curve at half-maximal effect; nearly all actives have a fitted effect of over 55% in size
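Human K18 P301L fragment (15 uM unlabeled plus 0.24 uM Alexa 594-labeled) in 100 mM sodium acetate pH 7 with compound, aggregation induced by 20 uM heparin for 6 hr at 37 C. ThT (30 uM) added for 1 hr, then Alexa 594 FP read.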
Numbers without * were called inactive; ? = inconclusive; / = no result given; ! = a repeat was not active; [ ] = remark or other dose. This is a sample that favours compounds with a hit; in the whole collection about 2.3% have one here. Unless noted, calls follow the shape of the dose curve; as a rule, active = well fitted curve in the direction sought with a large enough effect; inconclusive = small, poorly fitted or top-dose-only effect, or another doubt; inactive = no such curve, though single readings can be large; an effect the other way counts as inactive or inconclusive. % is scaled to controls: 0 for no effect and ±100 for the full control effect.

SMILES	FBPA coupling cs	Tau ThT inhib	USP1-UAF1 inh	Tau fluor counter	Tau FP inhib
Cc1ccc(N=Cc2ccc[nH]2)c(O)c1	-34*	16µM*	-17%	?	?
N#Cc1cccc(NC(=O)C2CCN(c3ncccn3)CC2)c1	/	-4%	-23%	-7%	2%
Cc1cccc(N2CC(C(=O)Nc3nnc(SCC(=O)Nc4cc(C)on4)s3)CC2=O)c1 (stereo not drawn)	-44*	-4%	-5%	0%	-7%
Cc1cc2c(cc1S(=O)(=O)CCC(=O)N1CCN(c3ccccc3)CC1)OCC(=O)N2	/	?	-18%	-14%	8%
CCn1c(=O)c(NC(=O)c2ccccc2)c2n(c1=S)CCCCC2	-35*	-5%	-5%	-11%	-13%
CCc1ccc(NC(=O)CN(Cc2ccccc2)S(=O)(=O)c2ccc3nc(C)sc3c2)cc1	/	2%	-9%	-18%	-3%
COc1cc2c(cc1NC(=S)Nc1cccc(C)c1)oc1ccccc12	-4	?	-15%	?	0%
CCOc1cc(C2C(C(=O)OC)=C(C)NC3=C2C(=O)c2ccccc23)c(Br)cc1O (stereo not drawn)	/	5µM*	-15%	14µM*[quencher]	11%
COc1cccc2c1C(=O)c1c(O)c3c(c(O)c1C2=O)C[C@@](O)(C(C)=O)C[C@@H]3O[C@H]1C[C@H](N)[C@H](O)[C@H](C)O1	-52*!	4µM*	5.6µM*	-10%	25µM*
CN1C(=S)N(c2cccnc2)C(=O)/C1=C\c1ccc(C(C)(C)C)cc1	-1	?	?	-1%	8%
COc1cccc(NC(=S)N(CCc2c(C)[nH]c3ccccc23)Cc2cccs2)c1	-2	-15%	?	8.9µM*[quencher]	12%
C1=CC2c3ccccc3NC(c3ccncc3)C2C1 (stereo not drawn)	-41*	22µM*	?	?	?
COC(=O)c1ccc(NC(=O)C(=O)NCCc2sc(-c3cccc(F)c3)nc2C)cc1	/	?	-22%	1%	1%
COc1ccc(C2=CC3=C(Br)C(=O)C(C)(OC(=O)c4cccs4)C(=O)C3=CO2)cc1 (stereo not drawn)	0	-22%	35µM*	-6%	0%
CN(C)c1ccc(C(=C2C=CC(=[N+](C)C)C=C2)c2ccccc2)cc1	-19	/	/	/	/
COc1cccc(OCC(O)CN2CCC(CN3C(=O)c4cccc5cccc(c45)C3=O)CC2)c1 (stereo not drawn)	-2	-6%	-12%	-9%	7%
O=C(Nc1cccc(Cl)c1)C1CCN(S(=O)(=O)Cc2ccccc2)CC1	/	-14%	-24%	-1%	-6%
O=C(Nc1ccccc1)N1CC=C(c2ccccc2)CC1	-7	-24%	/	-8%	-1%
COCCCNS(=O)(=O)c1ccc2[nH]c3c(c2c1)CCCCC3	1	/	-21%	/	/
CCOC(=O)c1c(NC(=O)c2cc3nc(-c4ccc(Br)cc4)cc(C(F)(F)F)n3n2)sc(C(C)=O)c1C	/	-10%	-28%	-6%	-6%
CC(C)=Cc1oc2ccc([N+](=O)[O-])cc2c1N1CCOCC1	0	3%	-25%	-5%[2.34 µM]	-4%[2.34 µM]
Cc1ccc2nc(NC(=O)c3cc(=O)c4cc(C)c(C)cc4o3)sc2c1	/	?	?	-10%	-8%
CCOC(=O)c1cnc2ccc(Cl)cc2c1Nc1ccc(OCC)cc1	/	?	?	-20%	?
O=S(=O)(Nc1ccc(-n2cccc2)cc1)c1ccc(F)cc1	-1	-1%	-10%	?	-16%
CC(CNC(=O)C1CCN(S(=O)(=O)c2ccc3c(ccn3C)c2)CC1)c1ccccc1 (stereo not drawn)	/	3%	-5%	-6%	-5%
SMILES	FBPA coupling cs	Tau ThT inhib	USP1-UAF1 inh	Tau fluor counter	Tau FP inhib
CCN1CCN(C2=CC3=CC(=C(C#N)C#N)CCC3CC2)CC1 (stereo not drawn)	-2	?	28µM*	-25%	-3%
CC1(C)Cc2c(C#N)c(NC3CCCCC3)nc(-c3ccco3)c2CO1	-30*	?	/	-4%	-8%
Oc1cc(O)cc(/C=C/c2ccc(O)c(O)c2)c1	-9	7.1µM*	14%	11µM*[quencher]	8%
CCOC(=O)c1sc(=S)n(CC)c1N	2	-6%	-24%	-10%	1%
COc1ccc(OC)c(NC(=O)Nc2cccc(OCc3cc(=O)n4cc(C)ccc4n3)c2)c1	/	?	-13%	13µM*[quencher]	?
CCCCC1=CC2=C(c3ccco3)C(=O)C(C)(OC(=O)c3ccc(OC)cc3)C(=O)C2=CN1CC1CC1 (stereo not drawn)	-2	16µM*!	-23%	?	4%[11.6 µM]
COc1cc(C)ccc1OCCSc1nc2ccc(NC(=O)c3ccco3)cc2s1	/	?	-19%	?	?
CCc1ccc(C2=CC(c3cccc(C)c3)n3c(nc4ccccc43)N2)cc1 (stereo not drawn)	/	?	?	-10%	-10%
CCN(c1ccccc1)S(=O)(=O)c1cc(C(=O)Nc2ccc(F)c(F)c2)ccc1F	1	8%	-12%	?	14µM*
CCOc1ccc(CNS(=O)(=O)c2ccc(-c3cc(C(F)(F)F)on3)s2)cc1	/	-4%	1%	1%	?
O=C(O)CN1C(=O)/C(=C2\SC(=S)N(C(Cc3ccccc3)C(=O)O)C2=O)c2ccccc21 (stereo not drawn)	2	/	-10%	/	/
O=C(NCCO)Nc1ccc2nc(-c3ccco3)c(-c3ccco3)nc2c1	-36*	5%	/	9%	6%
Cc1cccc2cc(C#N)c(NCc3ccccc3)nc12	-44*	1%	-26%	-9%	-8%
O=c1cccccc1NCc1ccccc1	-39*	-14%	-13%	-8%	2%
CN(CCNC(=O)CCNC(=O)Cn1ccc2ccccc2c1=O)Cc1ccccc1	1	-13%	-18%	16µM*[quencher]	22µM*
c1ccc(Nc2nnc(SCc3cccc4ccccc34)s2)cc1	1	-10%	-20%	16µM*[quencher]	-10%
O=S(=O)(NCc1ccccc1)c1ccc2[nH]c3c(c2c1)CCCCC3	/	11%	-22%	?	-11%
CCc1cccc(NC(=O)CCc2nc3cccnc3n2-c2ccccc2)c1	/	-10%	-16%	-28%	-3%
CC(C)c1ccc(-c2noc(SCC(=O)N3CCCCC3)n2)cc1	/	?	-14%	-21%	-9%
O=C(O)c1ccccc1N/N=C\c1ccnc2ccccc12	2	5µM*	-24%	-24%	11%
O=C(O)CCN1C(=O)/C(=C/c2ccc(-c3nc4ccccc4s3)o2)SC1=S	-2	1.3µM*	7.1µM*	-25%	-5%
Cc1cc(N2CCCCC2)nc2ccc(NC(=O)c3ccc(Br)o3)cc12	-4	8.9µM*	-19%	25µM*[quencher]	?
COC(=O)c1cc(NC(=S)Nc2cc(Cl)cc(Cl)c2)cc(C(=O)OC)c1	1	-5%	-20%	?	32µM*
COc1ccc(CNC(=O)C(CC(C)C)NS(=O)(=O)c2ccc3c(c2)oc(=O)n3C)cc1 (stereo not drawn)	/	0%	-10%	-1%	-1%
CC(=O)c1ccc(NC(=O)Cn2cc(S(=O)(=O)Cc3ccccc3Cl)c3ccccc32)cc1	/	-3%	-32%	?	?
Cc1ccc(-c2nc3ncccc3o2)cc1NC(=O)COc1ccc(C(C)C)cc1	/	?	-2%	-23%	-12%
NC1=CC(=O)C(=O)c2ccccc21	/	/	16µM*	/	/
O=C(Nc1ccc(Oc2ccc(NC(=O)Nc3ccc([N+](=O)[O-])cc3)cc2)cc1)Nc1ccc([N+](=O)[O-])cc1	0	6.3µM*	-15%	4.5µM*[quencher]	25µM*

Screens (PubChem BioAssay)
